PubChem BioAssay (Tox21)
Several values for one entry are separate records, joined by “and”; a condition that tells them apart may be missing. Equal entries are not always repeated. Records with an inconclusive call do not appear. The source holds several records for some structures; these can differ, active in one and inactive in another. Activity calls are given as the source filed them. Calls come from the whole dose curve; as a rule, active = well fitted cell-killing curve with a large enough effect in the repeat runs; inconclusive = weak or mixed curves, or effect the other way; inactive = no such curve, though single readings can be large or run the other way.

experiment: qHTS assay for identifying genotoxic compounds that show differential cytotoxicity against isogenic chicken DT40 cell lines with known DNA damage response pathways - wild type cell line (AID 743012); conditions: DT40 wild type chicken cells viability, CellTiter-Glo, 40 h; series mostly up to 68.4 µM; note: nearly all actives have a fitted effect of over 60% in size
Procedure, shortened: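 Using parental DT40 (300 cells/well), compounds delivered in DMSO incubate 40 h at 37 C/5% CO2. CellTiter-Glo reagent then stands 30 min at room temperature, and luminescence gives cell viability.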
Potency is the fitted concentration of half-maximal effect.

SMILES	Potency
CNc1ccc(O)cc1	7.68 µM (active)
CCCCCCCCCCCC[N+](C)(C)CCCCCCCCCCCC	4.33 µM (active)
CC(=O)S[C@@H]1CC2=CC(=O)CC[C@]2(C)[C@H]2CC[C@@]3(C)[C@@H](CC[C@@]34CCC(=O)O4)[C@H]12	7.5 µM (active) and 6.11 µM (active)
O=C(OC[C@H]1O[C@@H](OC(=O)c2cc(O)c(O)c(OC(=O)c3cc(O)c(O)c(O)c3)c2)[C@H](OC(=O)c2cc(O)c(O)c(OC(=O)c3cc(O)c(O)c(O)c3)c2)[C@@H](OC(=O)c2cc(O)c(O)c(OC(=O)c3cc(O)c(O)c(O)c3)c2)[C@@H]1OC(=O)c1cc(O)c(O)c(OC(=O)c2cc(O)c(O)c(O)c2)c1)c1cc(O)c(O)c(OC(=O)c2cc(O)c(O)c(O)c2)c1	5.96 µM (active)
CO[Si](CCCNc1ccccc1)(OC)OC	12.2 µM (active)
S=c1[nH]c2ccccc2s1	29.8 µM (active) and 61.1 µM (active)
Cc1cccc(S(=O)(=O)O)c1C	inactive
O=[N+]([O-])c1cc([N+](=O)[O-])c2ccc(S(=O)(=O)O)cc2c1O	inactive
CCOC(=O)O[C@H](C)OC(=O)c1ccc2c(c1)cc(C(=O)NC1CCN(C(C)C)CC1)n2Cc1cc(-c2ccc(Cl)s2)on1	6.41 µM (active)
CCCCCCCCCCCCCCCC[N+](C)(C)CCN(Cc1ccc(OC)cc1)c1ncccn1	1.6 µM (active)
O=C(Oc1cccc2cccnc12)c1ccccc1	2.66 µM (active)
OCCN(CCO)c1nc(N2CCCCC2)c2nc(N(CCO)CCO)nc(N3CCCCC3)c2n1	11.9 µM (active)
CSc1cnc(C)cn1	inactive
CCC(N)(CO)CO	inactive
CCCC1O[C@@H]2C[C@H]3[C@@H]4CCC5=CC(=O)C=C[C@]5(C)[C@H]4[C@@H](O)C[C@]3(C)[C@]2(C(=O)CO)O1 (some centres undefined)	inactive
Clc1ccccc1C(c1ccccc1)(c1ccccc1)n1ccnc1	5.07 µM (active) and 5.45 µM (active)
CC(C)(C)C(=O)OCOC(=O)C1N2C(=O)CC2S(=O)(=O)C1(C)C (centres undefined)	inactive
C1CCCC1	inactive
Cc1c(C)c2c(c(C)c1OC(=O)CCC(=O)O)CC[C@@](C)(CCC[C@H](C)CCC[C@H](C)CCCC(C)C)O2	inactive
O=[N+]([O-])c1cc(Cl)c(Cl)c(Cl)c1Cl	inactive

SMILES	Potency
CC(NN)c1ccccc1 (centres undefined)	inactive
CCCCCCCCNC(C)C(O)c1ccc(SC(C)C)cc1 (centres undefined)	1.88 µM (active)
Oc1cccc2cc3cccc(O)c3c(O)c12	inactive
COc1ccc(C(=O)/C(Br)=C\C(=O)O)cc1	inactive and 3.86 µM (active)
CC(C)c1ccc2c(c1)CC[C@H]1[C@](C)(CN)CCC[C@]21C	5.45 µM (active)
C[C@H](CCC(=O)O)[C@H]1CC[C@H]2[C@@H]3CC[C@@H]4C[C@H](O)CC[C@]4(C)[C@H]3CC[C@]12C	inactive
On1ccccc1=S	0.215 µM (active)
Cc1cc(C2CCCCC2)n(O)c(=O)c1	1.43 µM (active)
COc1cc(/C=C/C(=O)O[C@H]2CC[C@]34C[C@]35CC[C@]3(C)[C@@H]([C@H](C)CCC=C(C)C)CC[C@@]3(C)[C@@H]5CC[C@H]4C2(C)C)ccc1O	inactive
Cc1ccc(-n2nc(C(C)(C)C)cc2NC(=O)Nc2ccc(OCCN3CCOCC3)c3ccccc23)cc1	18.8 µM (active)
CCOC(=O)/C=C(C)/C=C/C=C(C)/C=C/c1c(C)cc(OC)c(C)c1C	9.44 µM (active)
COc1cccc(N)c1	inactive
Cn1cc(C(=O)[C@@H]2CCc3nc[nH]c3C2)c2ccccc21	inactive
O=C(OCC(COC(=O)c1ccccc1)(COC(=O)c1ccccc1)COC(=O)c1ccccc1)c1ccccc1	inactive
CN(C)c1ccc(SC#N)cc1	27.3 µM (active)
CC(=O)OCC(C)OC(C)=O (centres undefined)	inactive
CCc1cc(SCc2sc(-c3ccc(C(F)(F)F)cc3)nc2CN2CCN(c3ccc(OC)cc3)CC2)ccc1OCC(=O)O	43.3 µM (active)
C=CC(=O)OCCn1c(=O)n(CCOC(=O)C=C)c(=O)n(CCOC(=O)C=C)c1=O	2.73 µM (active)
CCCCCCCCCCCCCCCS(=O)(=O)Oc1ccccc1	inactive
